Here are results for seven molecules from PubChem BioAssay (NCI).

Some test systems named below: NCI-H23 lung; NCI-H226 lung; NCI-H322M lung; HOP-62 NSCLC; NCI-H460 lung; HOP-92 NSCLC; NCI-H522 lung; A549/ATCC NSCLC; 786-0 renal; COLO 205 colon; DU-145 prostate; K-562 leukemia; MALME-3M melanoma; MDA-MB-231 breast; RXF 393 renal; SF-268 CNS; SF-295 CNS; SF-539 CNS; UACC-257 melanoma; M14 melanoma.
Common to all, as to experiment: NCI-60 one-dose screen, 48 h (100 = growth as untreated, 0 = no growth, -100 = all killed)
Holding throughout (conditions): 10 µM unless noted

SMILES strings stand for the structures. Compounds without any hit were thinned out: in the full panel of roughly 83,000, 20% have a hit.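 Treatment: one concentration, 48 hours, 96-well format. Scoring: percent growth, with anything below 10 considered active.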 A number with no mark means an inactive call. Calls of active or inactive are those of the source.

As to `Nc1c2c(nc3ccc(Cl)cc13)CC(c1ccc(O)cc1)CC2=O` (stereo not given), the growth in the experiment with NCI-H23 lung was 61.2%; with NCI-H226 lung, 90.5%; with NCI-H322M lung, 56.2%; in the experiment with HOP-62 NSCLC, 56.4%; in the experiment on NCI-H460 lung, 23.2%; in the experiment on HOP-92 NSCLC, 88.4%. The growth is 43.6% with NCI-H522 lung; 59.5% in the experiment with A549/ATCC NSCLC; 57.5% with 786-0 renal; 123% with COLO 205 colon; 72.9% with DU-145 prostate; 18.5% in the experiment on K-562 leukemia. The growth in the experiment with MALME-3M melanoma was 52.6%; in the experiment on MDA-MB-231 breast, 68.5%; in the experiment on RXF 393 renal, 74.2%; in the experiment on SF-268 CNS it was 65.3%; in the experiment with SF-295 CNS, 36.2%; with SF-539 CNS it was 50.8%. Moreover, the growth is 78.2% in the experiment on UACC-257 melanoma and 21.8% in the experiment on M14 melanoma.

Take `C[C@@H](Oc1ccc(C(=O)NS(=O)(=O)C(C)(C)C)cc1C(F)(F)F)c1ccc(Oc2ccccc2)cn1`: the growth with NCI-H23 lung is 61.2%; with NCI-H226 lung, 72.7%; in the experiment on NCI-H322M lung it was 54.3%; with HOP-62 NSCLC, 52.2%; in the experiment with NCI-H460 lung, 45.7%; in the experiment on HOP-92 NSCLC, 63.7%. Further, the growth in the experiment on NCI-H522 lung is 24.5%; in the experiment on A549/ATCC NSCLC, 74.8%; in the experiment with 786-0 renal, 37.5%; in the experiment on COLO 205 colon, 48.7%; in the experiment on DU-145 prostate it was 79.6%; in the experiment with K-562 leukemia, 19.9%. Besides, the growth was 44.4% in the experiment on MALME-3M melanoma; 68.9% in the experiment with MDA-MB-231 breast; -12.5% (active) in the experiment on RXF 393 renal; 54.3% in the experiment with SF-268 CNS; 22.2% with SF-295 CNS; 29.8% with SF-539 CNS. Also, the results for the growth with UACC-257 melanoma and in the experiment on M14 melanoma were 51.5% and 22.8%, respectively.

As for `CC1(n2nnnc2N2CCCN(c3ncccc3N)CC2)CCC1`, the growth with NCI-H23 lung is 103%; in the experiment on NCI-H226 lung it was 90.4%; with NCI-H322M lung, 94.2%; with HOP-62 NSCLC, 99%; in the experiment on NCI-H460 lung, 99.5%; in the experiment with HOP-92 NSCLC, 95.7%. The growth was 100% with NCI-H522 lung; 107% in the experiment on A549/ATCC NSCLC; 104% in the experiment on 786-0 renal; 111% with COLO 205 colon; 109% in the experiment with DU-145 prostate; 87.8% in the experiment on K-562 leukemia. Also, the growth with MALME-3M melanoma is 98.6%; in the experiment on MDA-MB-231 breast, 99.9%; in the experiment with RXF 393 renal, 98.2%; in the experiment on SF-268 CNS, 97%; in the experiment on SF-295 CNS it was 95.5%; in the experiment with SF-539 CNS, 94.8%. The growth in the experiment on UACC-257 melanoma was 108%; in the experiment with M14 melanoma, 97.8%.

As for `N#C/C(=C\c1ccc(-c2ccc(Br)cc2)o1)c1nc(-c2cccs2)cs1`, the growth in the experiment on NCI-H23 lung is 91.3%; in the experiment on NCI-H226 lung it was 102%; in the experiment on NCI-H322M lung, 97.8%; in the experiment with HOP-62 NSCLC, 107%; with NCI-H460 lung, 103%; with HOP-92 NSCLC, 91%. The growth with NCI-H522 lung is 94.4%; in the experiment with A549/ATCC NSCLC it was 109%; in the experiment with 786-0 renal, 100%; in the experiment with COLO 205 colon it was 125%; in the experiment on DU-145 prostate, 100%; in the experiment on K-562 leukemia, 97%. Also, the growth in the experiment on MALME-3M melanoma was 101%; with MDA-MB-231 breast, 89.3%; with RXF 393 renal, 107%; in the experiment with SF-268 CNS, 102%; in the experiment on SF-295 CNS, 100%; in the experiment with SF-539 CNS, 93.8%. For the same molecule, the growth is 102% in the experiment with UACC-257 melanoma and 95.8% in the experiment with M14 melanoma.

With `CN1CCN(CCOc2ccc(-c3cnc4c(-c5ccccc5F)cnn4c3)cc2)CC1`, the growth was 46.5% in the experiment with NCI-H23 lung; 105% in the experiment with NCI-H226 lung; 57.9% with NCI-H322M lung; 64.7% in the experiment with HOP-62 NSCLC; -63.3% (active) in the experiment with NCI-H460 lung; 2.22% (active) in the experiment with HOP-92 NSCLC. For the same molecule, the growth with NCI-H522 lung is 66.8%; in the experiment with A549/ATCC NSCLC it was 22.4%; with 786-0 renal, -73.5% (active); in the experiment with COLO 205 colon, -79.3% (active); in the experiment on DU-145 prostate it was 60.9%; in the experiment with K-562 leukemia, -50.3% (active). In addition, the growth in the experiment on MALME-3M melanoma is 7.94% (active); in the experiment on MDA-MB-231 breast, 29.2%; with RXF 393 renal it was 50%; in the experiment with SF-268 CNS it was 63.9%; with SF-295 CNS it was 65%; in the experiment with SF-539 CNS it was 51.3%. In addition, the figures for the growth in the experiment on UACC-257 melanoma and in the experiment on M14 melanoma were -7.9% (active) and -80.3% (active), respectively.

Turning to `O=[N+]([O-])c1ccc(N/N=C(\C(=N/Nc2ccc([N+](=O)[O-])cc2[N+](=O)[O-])c2ccccc2)c2ccccc2)c([N+](=O)[O-])c1`, the growth was 104% in the experiment on NCI-H23 lung; 93.5% in the experiment with NCI-H226 lung; 85.6% in the experiment with NCI-H322M lung; 89.5% in the experiment on HOP-62 NSCLC; 52.1% in the experiment with NCI-H460 lung; 92.4% in the experiment with HOP-92 NSCLC. The growth is 83.4% in the experiment with NCI-H522 lung; 51.4% in the experiment on A549/ATCC NSCLC; 90.5% in the experiment with 786-0 renal; 43.8% with COLO 205 colon; 86.4% in the experiment on DU-145 prostate; 97.3% in the experiment with K-562 leukemia. Moreover, the growth in the experiment with MALME-3M melanoma was 65.6%; in the experiment on MDA-MB-231 breast it was 94.2%; with RXF 393 renal it was 111%; in the experiment with SF-268 CNS it was 82.6%; in the experiment with SF-295 CNS, 94.6%; in the experiment on SF-539 CNS, 89.2%. Moreover, the values for the growth in the experiment with UACC-257 melanoma and in the experiment on M14 melanoma were 95.2% and 100%, respectively.

Take `Nc1c2c(nc3ccc(Br)cc13)CC(c1ccccc1)CC2=O` (stereo not given): the growth with NCI-H23 lung was 37.7%; in the experiment with NCI-H226 lung it was 71.2%; in the experiment with NCI-H322M lung, 49.1%; in the experiment with HOP-62 NSCLC it was 48.9%; with NCI-H460 lung, 17.1%; in the experiment on HOP-92 NSCLC it was 77.9%. Moreover, the growth in the experiment on NCI-H522 lung is 35.6%; in the experiment on A549/ATCC NSCLC, 48.5%; in the experiment on 786-0 renal it was 49.6%; in the experiment with COLO 205 colon it was 18.6%; in the experiment on DU-145 prostate it was 24.2%; in the experiment on K-562 leukemia it was 13.4%. Moreover, the growth in the experiment with MALME-3M melanoma is 51.9%; in the experiment on MDA-MB-231 breast, 59.6%; in the experiment on RXF 393 renal it was 21.8%; in the experiment on SF-268 CNS, 73.3%; in the experiment on SF-295 CNS, 9.76% (active); in the experiment with SF-539 CNS it was 20%. The growth with UACC-257 melanoma was 86.3%; in the experiment on M14 melanoma it was 17.8%.
